# A collection of fitness landscapes (doi:10.1126/science.1257360)
# The full ranking holds about 140,000 sequences; the median of “enrichment ratio after two sorts for PhoP signalling” is about 0, and the highest 2% start at about 11. This is one part of a sample in which the highest values are shown more often than they occur.
# B1: PhoQ; a variant is named by its letters at X, in order, P23837 (parent)
# chain: MKKLLRLFFPLSLRVRFLLATAAVVLVLSLAYGMVALIGYSVSFDKTTFRLLRGESNLFYTLAKWENNKLHVELPENIDKQSPTMTLIYDENGQLLWAQRDVPWLMKMIQPDWLKSNGFHEIEADVNDTSLLLSGDHSIQQQLQEVREDDDDAEMTHSVAVNVYPATSRMPKLTIVVVDTIPVELKSSYMVWSWFIYVLSANLLLVIPLLWVAAWWSLRPIEALAKEVRELEEHNRELLNPATTRELTSLVRNLNRLLKSERERYDKYRTTLTDLTHSLKTPLXXLQXXLRSLRSEKMSVSDAEPVMLEQISRISQQIGYYLHRASMRGGTLLSRELHPVAPLLDNLTSALNKVYQRKGVNISLDISPEISFVGEQNDFVEVMGNVLDNACKYCLEFVEISARQTDEHLYIVVEDDGPGIPLSKREVIFDRGQRVDTLRPGQGVGLAVAREITEQYEGKIVAGESMLGGARMEVIFGRQHSAPKDE
# Variants of: B1
# Assay: enrichment ratio after two sorts for PhoP signalling (ratio (wild type AVST 3.29)); higher = more functional
# Details: with PhoP (E. coli)
row,Variant,enrichment ratio
1,MDWW,≤ 0.25
2,ACPI,9.4
3,RIAV,≤ 0.25
4,HQNT,≤ 0.25
5,IGGC,≤ 0.25
6,THMG,2.89
7,SHVG,≤ 0.25
8,SHMW,0.684
9,THCG,5.77
10,SHMG,17.8
11,SHCG,16.6
12,REDG,≤ 0.25
13,WCII,≤ 0.25
14,ENIH,≤ 0.25
15,MRCK,≤ 0.25
16,MGLF,2.83
17,RFHY,≤ 0.25
18,MMCI,≤ 0.25
19,SCAE,8.81
20,QGYM,23.9
21,MKYM,6.46
22,TGYM,26.5
23,NGYM,≤ 0.25
24,TKYM,25.3

row,Variant,enrichment ratio
1,QTYM,0.346
2,QQYN,≤ 0.25
3,TKYN,≤ 0.25
4,RGYM,≤ 0.25
5,FFYM,≤ 0.25
6,QQYM,47.2
7,QQYI,≤ 0.25
8,LYSK,≤ 0.25
9,DGPS,≤ 0.25
10,NVIN,≤ 0.25
11,YLDS,≤ 0.25
12,TVAW,2.61
13,SNQY,2.66
14,VDNL,≤ 0.25
15,REKA,≤ 0.25
16,QKFM,≤ 0.25
17,QDYM,≤ 0.25
18,QRFM,≤ 0.25
19,STYM,0.458
20,QEYM,24.7
21,QEFM,18.2
22,GMSV,6.09
23,MLVP,≤ 0.25
24,NCCG,≤ 0.25

row,Variant,enrichment ratio
1,NVWH,≤ 0.25
2,TGWH,19.8
3,TEWH,35.2
4,NAWH,≤ 0.25
5,TQWH,21.9
6,NEWH,≤ 0.25
7,KSWH,≤ 0.25
8,KAWH,≤ 0.25
9,HPWH,≤ 0.25
10,KCWH,≤ 0.25
11,QAWH,31.4
12,HRWH,≤ 0.25
13,KQNP,≤ 0.25
14,RGWC,≤ 0.25
15,PCRT,≤ 0.25
16,DAYY,≤ 0.25
17,HSCT,≤ 0.25
18,VRFP,≤ 0.25
19,DLDP,≤ 0.25
20,DHCF,≤ 0.25
21,MCIR,≤ 0.25
22,TELT,14.5
23,TENT,3.14
24,MELD,≤ 0.25

row,Variant,enrichment ratio
1,TEYI,8.43
2,TEWI,4.93
3,TEFT,5.71
4,TELD,13.4
5,TEAT,17
6,TEET,≤ 0.25
7,TEVT,3.71
8,TELA,16.8
9,NELD,≤ 0.25
10,NHGP,≤ 0.25
11,KQPT,≤ 0.25
12,KTHI,≤ 0.25
13,QTDQ,≤ 0.25
14,GRFL,≤ 0.25
15,AWWN,≤ 0.25
16,HNIY,≤ 0.25
17,YESG,0.306
18,HPLN,≤ 0.25
19,TELY,15.5
20,NELH,2.12
21,HPLH,≤ 0.25
22,NELY,≤ 0.25
23,NELC,5.14
24,TELN,21.6

row,Variant,enrichment ratio
1,QELC,≤ 0.25
2,DELY,≤ 0.25
3,TELC,11.4
4,TELH,11.2
5,TEYN,3.14
6,KTRY,≤ 0.25
7,PMLD,≤ 0.25
8,APTN,≤ 0.25
9,TEAS,16.2
10,QGGT,8.36
11,QEAF,≤ 0.25
12,QEAS,10.1
13,QRGT,≤ 0.25
14,QEGT,24.3
15,TEAA,2.61
16,MEAS,3.94
17,QEAD,≤ 0.25
18,TEAF,13.8
19,MEAF,≤ 0.25
20,TEAD,16.8
21,EISC,≤ 0.25
22,KVKA,≤ 0.25
23,EFER,≤ 0.25
24,EFNA,≤ 0.25

row,Variant,enrichment ratio
1,IKFE,≤ 0.25
2,PTLL,≤ 0.25
3,SHIM,2.2
4,PILC,≤ 0.25
5,NELF,≤ 0.25
6,NELL,≤ 0.25
7,TELP,≤ 0.25
8,TELW,≤ 0.25
9,CDYS,≤ 0.25
10,TEYS,11.9
11,MELL,3.52
12,TELL,16.9
13,TELF,12.2
14,TELS,12.5
15,YTYS,≤ 0.25
16,MELF,0.528
17,PWMG,≤ 0.25
18,ETEG,≤ 0.25
19,ASGY,3.18
20,YDLK,≤ 0.25
21,MDNI,≤ 0.25
22,IQKP,≤ 0.25
23,VRDA,≤ 0.25
24,WIHY,≤ 0.25

row,Variant,enrichment ratio
1,FACS,≤ 0.25
2,ESAP,≤ 0.25
3,RPEH,≤ 0.25
4,THGT,≤ 0.25
5,TEGT,22.6
6,TELI,19.5
7,QELI,≤ 0.25
8,NHGT,≤ 0.25
9,MELI,6.46
10,ADTR,≤ 0.25
11,QRFP,≤ 0.25
12,VSPY,≤ 0.25
13,KAWC,≤ 0.25
14,LCWC,≤ 0.25
15,QRWC,≤ 0.25
16,TAWC,11.3
17,YAWC,≤ 0.25
18,QFWC,17.1
19,TSWC,17.5
20,WIWC,≤ 0.25
21,TGWC,13.8
22,QPWC,≤ 0.25
23,KSWC,≤ 0.25
24,MMWC,≤ 0.25

row,Variant,enrichment ratio
1,NPNK,≤ 0.25
2,MMHM,≤ 0.25
3,SCKK,≤ 0.25
4,TYID,≤ 0.25
5,LNTD,≤ 0.25
6,IKRA,≤ 0.25
7,QRQH,≤ 0.25
8,NYNA,≤ 0.25
9,MFGV,≤ 0.25
10,NQWC,≤ 0.25
11,NEWC,≤ 0.25
12,TNWC,≤ 0.25
13,TQWC,29.7
14,HPWC,≤ 0.25
15,LNWC,≤ 0.25
16,MNWC,11.8
17,TEWC,33.2
18,NRWC,≤ 0.25
19,FYWP,≤ 0.25
20,RAPP,≤ 0.25
21,TIYT,2.66
22,HIYY,≤ 0.25
23,IYRV,≤ 0.25
24,SKMA,3.27

row,Variant,enrichment ratio
1,WRFK,≤ 0.25
2,DFPC,≤ 0.25
3,YMWR,≤ 0.25
4,QAAI,12.7
5,QPAI,≤ 0.25
6,MKAI,≤ 0.25
7,YTAI,≤ 0.25
8,MTAI,17.8
9,TPAI,≤ 0.25
10,GKTK,≤ 0.25
11,YGMR,≤ 0.25
12,ACFV,≤ 0.25
13,YCLM,14.9
14,FCLM,12.7
15,IALM,6.67
16,YYLM,≤ 0.25
17,HMPM,≤ 0.25
18,ISLM,12.9
19,ISWM,≤ 0.25
20,KCLM,≤ 0.25
21,HMGM,≤ 0.25
22,HMTM,11.7
23,FVLM,8.14
24,YCWM,≤ 0.25

row,Variant,enrichment ratio
1,QYLA,≤ 0.25
2,RGIA,≤ 0.25
3,WTPQ,≤ 0.25
4,MDVM,8.67
5,PTAN,≤ 0.25
6,QCEP,≤ 0.25
7,CALR,≤ 0.25
8,WMFY,≤ 0.25
9,IQQW,≤ 0.25
10,VWEW,≤ 0.25
11,HMQF,≤ 0.25
12,YSKM,≤ 0.25
13,WFWG,≤ 0.25
14,GVAV,≤ 0.25
15,SYLM,≤ 0.25
16,FSLM,19.2
17,KSLM,≤ 0.25
18,TSLM,16.7
19,HSLM,22.1
20,NSLM,7.81
21,HSFM,≤ 0.25
22,HSLA,≤ 0.25
23,FFLM,≤ 0.25
24,FQLM,1.74

row,Variant,enrichment ratio
1,SSLM,17.1
2,QNNM,≤ 0.25
3,YPIG,≤ 0.25
4,PMYL,≤ 0.25
5,WVSG,≤ 0.25
6,GGKL,≤ 0.25
7,LPCH,≤ 0.25
8,RYCQ,≤ 0.25
9,FALM,17
10,HSTM,13.1
11,MALM,9.02
12,HSCK,≤ 0.25
13,HSWM,≤ 0.25
14,FAPM,0.451
15,AEWY,6.65
16,FPSQ,≤ 0.25
17,YFHS,≤ 0.25
18,HESK,≤ 0.25
19,QHDG,110
20,QHDS,29.2
21,NHDI,≤ 0.25
22,THDG,≤ 0.25
23,QHGM,≤ 0.25
24,QHDA,10.1

row,Variant,enrichment ratio
1,QHDK,≤ 0.25
2,QHDI,19.6
3,PHDG,≤ 0.25
4,THDI,≤ 0.25
5,QHDM,19.5
6,QHRM,≤ 0.25
7,LMVM,≤ 0.25
8,EFMR,≤ 0.25
9,LCAK,≤ 0.25
10,IKYG,≤ 0.25
11,AISC,9.79
12,SAFV,≤ 0.25
13,AGNI,≤ 0.25
14,PWYG,≤ 0.25
15,WELF,≤ 0.25
16,YQWM,≤ 0.25
17,YQLA,≤ 0.25
18,WELM,17.4
19,YQNY,≤ 0.25
20,WFLM,≤ 0.25
21,WEGM,≤ 0.25
22,YQNS,≤ 0.25
23,WQLM,15.8
24,WILM,≤ 0.25

row,Variant,enrichment ratio
1,YQLM,17.7
2,YQNA,14.6
3,QISH,7.86
4,FCVP,≤ 0.25
5,NSRA,0.539
6,NGWY,≤ 0.25
7,VQWA,≤ 0.25
8,TQLM,22.7
9,NQLM,6.38
10,KYLM,≤ 0.25
11,SQLM,21.3
12,EQLM,≤ 0.25
13,DPLM,≤ 0.25
14,MPQH,≤ 0.25
15,KFKS,≤ 0.25
16,TDIN,≤ 0.25
17,LAGL,≤ 0.25
18,SWST,≤ 0.25
